In PubChem BioAssay (NCI) one finds growth data, which are given here for 14 compounds.

About 83,000 compounds went through this panel and 20% of them were active in at least one assay; those are over-represented in the sample as a whole.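 Method: cells in 96-well plates; compound added at one concentration; 48 h incubation; percent growth measured; values under 10 scored active.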 A number with no mark means an inactive call. Active and inactive are the calls of the source.

Some test systems named below: SR leukemia; RPMI-8226 leukemia; OVCAR-8 ovarian; OVCAR-5 ovarian; OVCAR-4 ovarian; SK-OV-3 ovarian; IGROV1 ovarian; OVCAR-3 ovarian; HS 578T breast; NCI/ADR-RES ovarian.
What all share (experiment): NCI-60 one-dose screen, 48 h (100 = growth as untreated, 0 = no growth, -100 = all killed)
What all share (conditions): 10 µM

In the case of `Cc1ccccc1C1=N[C@@H](Cc2ccccc2)C(=O)c2c(nc3ccccn23)N1`, the growth in the assay with SR leukemia was 122%; with RPMI-8226 leukemia, 98.4%; in the assay on OVCAR-8 ovarian, 92.8%; in the assay with OVCAR-5 ovarian it was 101%; in the assay with OVCAR-4 ovarian, 98.7%; in the assay on SK-OV-3 ovarian, 111%. The growth in the assay on IGROV1 ovarian was 108%; in the assay on OVCAR-3 ovarian, 108%; in the assay with HS 578T breast it was 102%; with NCI/ADR-RES ovarian it was 95.6%.
Regarding `O=C(c1ccc(Cl)cc1)c1no[n+]([O-])c1C(=O)c1ccc(Cl)cc1`, the growth with SR leukemia is -18.5% (active); in the assay with RPMI-8226 leukemia, 35.5%; in the assay with OVCAR-8 ovarian it was 30.1%; in the assay with OVCAR-5 ovarian, 105%; in the assay with OVCAR-4 ovarian, 92.5%; in the assay with SK-OV-3 ovarian, 105%. The growth in the assay with IGROV1 ovarian is -35.8% (active); with OVCAR-3 ovarian it was 43.2%; in the assay on HS 578T breast, 109%; with NCI/ADR-RES ovarian, 82.7%.
In the case of `O=C(O)c1ccc(CNc2ccc(C(=O)CCl)cc2)cc1`, the growth in the assay with SR leukemia was 41.8%; in the assay on RPMI-8226 leukemia it was 85.7%; in the assay with OVCAR-8 ovarian, 99.3%; with OVCAR-5 ovarian, 96.8%; with OVCAR-4 ovarian it was 91%; in the assay with SK-OV-3 ovarian, 100%. For the same compound, the growth in the assay with IGROV1 ovarian was 134%; with OVCAR-3 ovarian, 90.5%; in the assay on HS 578T breast, 87.4%; in the assay with NCI/ADR-RES ovarian, 123%.
Turning to `COC(=O)[C@]12CC[C@@H](C)[C@H](C)[C@@H]1C1=CC[C@@H]3[C@@]4(C)CC(=O)[C@H](O)[C@@]5(C)COC(=C45)C[C@@]3(C)[C@]1(C)CC2`, the growth in the assay on SR leukemia was -31.7% (active); in the assay on RPMI-8226 leukemia, -32% (active); in the assay with OVCAR-8 ovarian it was -45.2% (active); in the assay on OVCAR-5 ovarian, -40.4% (active); with OVCAR-4 ovarian, -85.3% (active); with SK-OV-3 ovarian, -68.3% (active). Further, the growth was -44.9% (active) in the assay on IGROV1 ovarian, -84.7% (active) in the assay with OVCAR-3 ovarian, -5.08% (active) with HS 578T breast and -59.7% (active) with NCI/ADR-RES ovarian.
`COc1ccc(-c2csc(-c3cc(Cl)cc(Cl)c3Cl)n2)cc1`: the growth in the assay with SR leukemia was 88.8%; in the assay with RPMI-8226 leukemia it was 93.5%; with OVCAR-8 ovarian it was 29.7%; in the assay on OVCAR-5 ovarian, 109%; with OVCAR-4 ovarian, 85.2%; in the assay with SK-OV-3 ovarian it was 90.5%. The growth with IGROV1 ovarian was 58.3%; with OVCAR-3 ovarian, 105%; in the assay with HS 578T breast, 80.4%; in the assay with NCI/ADR-RES ovarian, 97.1%.
Consider `Brc1ccc(-c2cn3ccnc3c(-c3ccc(Br)cc3)n2)cc1`, for which the growth with SR leukemia was 13.4%; in the assay on RPMI-8226 leukemia it was 58.3%; in the assay on OVCAR-8 ovarian, 51.6%; in the assay with OVCAR-5 ovarian, 82.4%; in the assay on OVCAR-4 ovarian, 62.2%; in the assay with SK-OV-3 ovarian, 55.2%. In addition, the growth is 55.8% with IGROV1 ovarian, 31.9% with OVCAR-3 ovarian, 61.1% in the assay on HS 578T breast and 19.7% with NCI/ADR-RES ovarian.
With `CCN(Cc1ccccc1)C1CCN(Cc2cc(Br)ccc2O)CC1`, the growth in the assay with SR leukemia is 7.57% (active); in the assay with RPMI-8226 leukemia, 21.9%; with OVCAR-8 ovarian it was 59.9%; with OVCAR-5 ovarian, 68.1%; with OVCAR-4 ovarian it was 36.9%; in the assay with SK-OV-3 ovarian, 76.9%. Besides, the growth in the assay with IGROV1 ovarian is 44.6%; in the assay with OVCAR-3 ovarian, 51.8%; in the assay on HS 578T breast it was 56.6%; in the assay on NCI/ADR-RES ovarian, 36.1%.
With `CCSc1nc2c([nH]1)c(=O)n(C)c(=S)n2C`, the growth with SR leukemia is 118%; with RPMI-8226 leukemia, 112%; in the assay on OVCAR-8 ovarian, 108%; in the assay on OVCAR-5 ovarian it was 99.1%; with OVCAR-4 ovarian, 114%; with SK-OV-3 ovarian it was 103%. Further, the growth in the assay on IGROV1 ovarian was 116%; with OVCAR-3 ovarian it was 112%; in the assay with HS 578T breast it was 115%; with NCI/ADR-RES ovarian it was 105%.
As to `Nc1c(CNCc2nnn(Cc3ccccc3)c2N)nnn1Cc1ccccc1`, the growth was 90% in the assay on SR leukemia; 94.7% with RPMI-8226 leukemia; 99.8% in the assay on OVCAR-8 ovarian; 95.5% with OVCAR-5 ovarian; 92.1% in the assay with OVCAR-4 ovarian; 114% in the assay on SK-OV-3 ovarian. Further, the growth in the assay on IGROV1 ovarian was 102%; in the assay on OVCAR-3 ovarian, 107%; in the assay with HS 578T breast, 99%; with NCI/ADR-RES ovarian, 97.2%.
Turning to `Cc1ncc([N+](=O)[O-])n1CCOc1ccc(C(=O)/C=C/c2ccc(C(F)(F)F)cc2)cc1`, the growth is -13.2% (active) in the assay with SR leukemia; 12.9% with RPMI-8226 leukemia; 51.8% in the assay with OVCAR-8 ovarian; 90% in the assay with OVCAR-5 ovarian; 100% with OVCAR-4 ovarian; 79.4% in the assay on SK-OV-3 ovarian. Further, the growth in the assay with IGROV1 ovarian was 80.4%; with OVCAR-3 ovarian, 51.3%; in the assay with HS 578T breast it was 66.9%; with NCI/ADR-RES ovarian, 65.9%.
As for `COC(=O)c1ccc(Cn2ccc(=O)[nH]c2=O)cc1`, the growth in the assay on SR leukemia was 94.1%; in the assay on RPMI-8226 leukemia, 106%; with OVCAR-8 ovarian it was 115%; in the assay on OVCAR-5 ovarian, 104%; with OVCAR-4 ovarian it was 109%; in the assay on SK-OV-3 ovarian, 116%. For the same compound, the growth in the assay with IGROV1 ovarian is 114%; with OVCAR-3 ovarian, 130%; in the assay with HS 578T breast, 121%; with NCI/ADR-RES ovarian, 110%.
As for `CCCCCCCCCCSC(=N)N` (tested in a mixture with another compound), the growth in the assay with SR leukemia was -26.7% (active); in the assay with RPMI-8226 leukemia it was 38%; in the assay with OVCAR-8 ovarian, 81.6%; in the assay with OVCAR-5 ovarian it was 101%; in the assay with OVCAR-4 ovarian, 90%; in the assay on SK-OV-3 ovarian, 85.9%. The growth with IGROV1 ovarian was 68%; with OVCAR-3 ovarian, 76.1%; in the assay on HS 578T breast it was 81.9%; in the assay on NCI/ADR-RES ovarian it was 82.5%.
As to `O=C1/C(=C/c2ccc([N+](=O)[O-])s2)Oc2ccc(Cl)cc21`, the growth is 1.07% (active) with SR leukemia; 0.77% (active) with RPMI-8226 leukemia; 1.27% (active) in the assay with OVCAR-8 ovarian; -80.6% (active) with OVCAR-5 ovarian; -76.5% (active) in the assay on OVCAR-4 ovarian; 7.47% (active) in the assay on SK-OV-3 ovarian. Also, the growth in the assay on IGROV1 ovarian is -67.9% (active); in the assay on OVCAR-3 ovarian it was -68.8% (active); in the assay on HS 578T breast, 17.6%; with NCI/ADR-RES ovarian, 4.88% (active).
As to `O=S(=O)(NCCO)c1ccc(OCCOc2ccc(S(=O)(=O)NCCO)cc2)cc1`, the growth in the assay with SR leukemia was 104%; in the assay on RPMI-8226 leukemia, 98%; with OVCAR-8 ovarian, 98.7%; in the assay on OVCAR-5 ovarian, 99.2%; in the assay with OVCAR-4 ovarian, 107%; in the assay on SK-OV-3 ovarian it was 96.1%. Further, the growth with IGROV1 ovarian was 99.9%; in the assay on OVCAR-3 ovarian, 111%; in the assay on HS 578T breast, 104%; in the assay on NCI/ADR-RES ovarian it was 97.8%.
